Reference: PubChem BioAssay (NCATS)
Several values for one entry are separate records, joined by “and”; a condition that tells them apart may be missing. Equal entries are not always repeated. A number with no mark means an inactive call. Inconclusive results are not listed. Where a call stands in place of a potency, no number is given. Activity calls are given as the source filed them. Unless noted, the call rests on the fitted dose curve; in most records, active means well fitted curve in the direction sought with a large enough effect; inconclusive means small, poorly fitted or top-dose-only effect, or another doubt; inactive means no such curve, though single readings can be large; an effect the other way counts as inactive or inconclusive.

Key:
CASKI = experiment: Primary qHTS to identify gynecologic anti-cancer compounds using libraries of approved drugs and bioactive compounds (AID 1345084); conditions: Gynecologic cancer cell panel viability, ATPlite luminescence, 48 h; series mostly up to 57.5 µM; further: nearly all actives have a fitted effect of over 55% in size
Procedure, shortened: (§1)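 Cells, 1,000 per well, plated 16 h, then exposed 48 h at 37 C to compounds. Viability by ATPlite luminescence after 15 min at room temperature.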

Es-2 = experiment: as above; conditions: Gynecologic cancer cell panel viability, ATPlite luminescence, 48 h; series mostly up to 57.5 µM
Procedure, shortened: as §1

HeLa = experiment: as above; conditions: Gynecologic cancer cell panel viability, ATPlite luminescence, 48 h; series mostly up to 57.5 µM
Procedure, shortened: as §1

Hek293T = experiment: as above; conditions: Gynecologic cancer cell panel viability, ATPlite luminescence, 48 h, control line for the selectivity index; series mostly up to 57.5 µM
Procedure, shortened: as §1

JEG-3 = experiment: as above; conditions: Gynecologic cancer cell panel viability, ATPlite luminescence, 48 h; series mostly up to 57.5 µM
Procedure, shortened: as §1

OV90 = experiment: as above; conditions: Gynecologic cancer cell panel viability, ATPlite luminescence, 48 h; series mostly up to 57.5 µM
Procedure, shortened: as §1

PA-1 = experiment: as above; conditions: Gynecologic cancer cell panel viability, ATPlite luminescence, 48 h; series mostly up to 57.5 µM
Procedure, shortened: as §1

Tov-21-G = experiment: as above; conditions: Gynecologic cancer cell panel viability, ATPlite luminescence, 48 h; series mostly up to 57.5 µM
Procedure, shortened: as §1

Tov112D = experiment: as above; conditions: Gynecologic cancer cell panel viability, ATPlite luminescence, 48 h; series mostly up to 57.5 µM
Procedure, shortened: as §1

[1] = Drug repurposing screens with cells derived from glioblastoma tumor samples (AID 1345199); conditions: GBM patient neurospheres viability, ATP luminescence, 48 h; further: nearly all actives have a fitted effect of over 40% in size; further: potency means the concentration at half of the fitted maximal effect
Procedure, shortened: (§2)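 Primary testing used CD133+ neurospheres from four GBM patients, seven concentrations, 48 h exposure and ATP-based viability; confirmation added three slower-growing patient lines.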

astro = experiment: as above; conditions: viability, ATP luminescence, 48 h; series mostly up to 45.9 µM
Procedure, shortened: as §2

[2] = target: Nuclear receptor subfamily 1 group I member 2 (Rattus norvegicus) (UniProt Q9R1A7); experiment: qHTS assay for small molecule activators of the rat pregnane X receptor (rPXR) signaling pathway (AID 651751; call rule not given here); conditions: rPXR reporter cells, luciferase (One-Glo), 24 h
[3] = qHTS assay for small molecule activators of the human pregnane X receptor (PXR) signaling pathway (AID 720659; call rule not given here)
SKOV3 = experiment: Primary qHTS to identify gynecologic anti-cancer compounds using libraries of approved drugs and bioactive compounds (AID 1345084); conditions: Gynecologic cancer cell panel viability, ATPlite luminescence, 48 h; series mostly up to 57.5 µM; further: nearly all actives have a fitted effect of over 55% in size
Procedure, shortened: as §1

[4] = at 45.9 µM (top of the series), tumour line B
[5] = at 45.9 µM (top of the series), tumour line D
[6] = at 46 µM (top of the series), tumour line A
[7] = at 46.1 µM (top of the series), tumour line C

Chain of Nuclear receptor subfamily 1 group I member 2 (Rattus norvegicus) (Q9R1A7 whole entry, looked up): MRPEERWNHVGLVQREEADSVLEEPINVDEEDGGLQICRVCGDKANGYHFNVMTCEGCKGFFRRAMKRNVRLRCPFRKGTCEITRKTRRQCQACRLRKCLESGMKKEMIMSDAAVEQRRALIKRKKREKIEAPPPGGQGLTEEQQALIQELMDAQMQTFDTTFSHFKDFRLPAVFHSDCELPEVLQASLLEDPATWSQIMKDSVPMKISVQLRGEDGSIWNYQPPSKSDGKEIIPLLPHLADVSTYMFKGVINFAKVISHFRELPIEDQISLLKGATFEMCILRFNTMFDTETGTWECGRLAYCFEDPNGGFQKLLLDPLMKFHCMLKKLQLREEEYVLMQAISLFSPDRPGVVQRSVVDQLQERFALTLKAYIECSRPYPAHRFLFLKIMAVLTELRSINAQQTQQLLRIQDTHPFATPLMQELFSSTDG

Compound: Nc1ccc(S(=O)(=O)Nc2nccs2)cc1
- Potency (CASKI): inactive
- Potency (Es-2): inactive
- Potency (HeLa): inactive
- Potency (Hek293T): inactive
- Potency (JEG-3): inactive
- Potency (OV90): inactive
- Potency (PA-1): inactive
- Potency (Tov-21-G): inactive
- Potency (Tov112D): inactive
- activity, negative = cell killing [1, 4]: -4.74%
- activity, negative = cell killing [1, 5]: -5.75%
- activity, negative = cell killing [1, 6]: -21.1%
- activity, negative = cell killing [1, 7]: -7.84%
- Potency (astro): inactive
- max response [2]: -1.7%
- outcome [3]: inactive

Compound: C=Cc1c(C)c2cc3[nH]c(cc4nc(cc5nc(cc1[nH]2)C(C)=C5CCC(=O)O)C(CCC(=O)O)=C4C)c(C)c3C=C
- Potency (CASKI): inactive
- Potency (Es-2): inactive
- Potency (HeLa): inactive
- Potency (Hek293T): inactive
- Potency (JEG-3): inactive
- Potency (OV90): inactive
- Potency (PA-1): inactive
- Potency (Tov-21-G): inactive
- Potency (Tov112D): inactive
- activity, negative = cell killing [1, 4]: -11.3%
- activity, negative = cell killing [1, 5]: -20.2%
- activity, negative = cell killing [1, 6]: -14%
- activity, negative = cell killing [1, 7]: -7.06%
- Potency (astro): inactive

Compound: CC(=O)Nc1ccc(/C=N/NC(N)=S)cc1
- Potency (CASKI): inactive
- Potency (Es-2): inactive
- Potency (HeLa): inactive
- Potency (Hek293T): inactive
- Potency (JEG-3): inactive
- Potency (OV90): inactive
- Potency (PA-1): inactive
- Potency (Tov-21-G): inactive
- Potency (Tov112D): inactive
- activity, negative = cell killing [1, 4]: -6.76% and -4.79%
- activity, negative = cell killing [1, 5]: -13.7% and -15.9%
- activity, negative = cell killing [1, 6]: -28.2%
- activity, negative = cell killing [1, 7]: -27.6% and -20.2%
- Potency (astro): inactive

Compound: O=C(CCCN1CCN(c2ccccn2)CC1)c1ccc(F)cc1
- Potency (CASKI): inactive
- Potency (Es-2): inactive
- Potency (HeLa): inactive
- Potency (Hek293T): inactive
- Potency (JEG-3): inactive
- Potency (OV90): inactive
- Potency (PA-1): inactive
- Potency (SKOV3): inactive
- Potency (Tov-21-G): inactive
- Potency (Tov112D): inactive
- activity, negative = cell killing [1, 4]: -17%
- Potency ([1]; tumour line A): 8.91 µM (active)
- Potency (astro): inactive

Compound: O=C(O)c1ccccn1
- Potency (CASKI): inactive
- Potency (Es-2): inactive
- Potency (HeLa): inactive
- Potency (Hek293T): inactive
- Potency (JEG-3): inactive
- Potency (OV90): inactive
- Potency (PA-1): inactive
- Potency (Tov-21-G): inactive
- Potency (Tov112D): inactive
- activity, negative = cell killing [1, 4]: -12%
- activity, negative = cell killing [1, 5]: -3.68%
- activity, negative = cell killing [1, 6]: -22.3%
- activity, negative = cell killing [1, 7]: 1.95%
- Potency (astro): inactive

Compound: CCOc1nc2cccc(C(=O)O)c2n1Cc1ccc(-c2ccccc2-c2nn[nH]n2)cc1
- Potency (CASKI): inactive
- Potency (Es-2): inactive
- Potency (HeLa): inactive
- Potency (Hek293T): inactive
- Potency (JEG-3): inactive
- Potency (OV90): inactive
- Potency (PA-1): inactive
- Potency (SKOV3): inactive
- Potency (Tov-21-G): inactive
- Potency (Tov112D): inactive
- activity, negative = cell killing [1, 4]: 5.1%
- Potency (astro): 20 µM (active)

Compound: [O-][n+]1cccc(CO)c1
- Potency (CASKI): inactive
- Potency (Es-2): inactive
- Potency (HeLa): inactive
- Potency (Hek293T): inactive
- Potency (JEG-3): inactive
- Potency (OV90): inactive
- Potency (PA-1): inactive
- Potency (Tov-21-G): inactive
- Potency (Tov112D): inactive
- activity, negative = cell killing [1, 4]: -6.72%
- activity, negative = cell killing [1, 5]: -10.2%
- activity, negative = cell killing [1, 6]: -20.8%
- activity, negative = cell killing [1, 7]: -13.8%
- Potency (astro): inactive
